Hits are enriched below; roughly 4.1% of the tested compounds scored in any of these assays.
Sm TGR block: S. mansoni TGR enzyme inhibition | Potency, µM (top dose mostly 114 µM), without a hit: top-dose activity change, negative = inhibition, hits mostly inhibitors | Q962Y6 | actives 3% (n = 360,000) | purified TGR, DTNB reduction, TNB absorbance 405 nm; note: nearly all actives have a fitted effect of over 60% in size
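TGR 20 nM + NADPH 100 uM (dispensed conc.), cpd preinc 15 min RT; start with NADPH (500 uM addition) then DTNB (15 mM addition). Kinetic TNB absorbance, 405 nm filter. Four-parameter Hill fit across titration.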
AMA1 RON2 block: disrupts binding of P. falciparum AMA1 to RON2; AlphaScreen AMA1-biotinylated RON2 peptide binding; Potency, µM (highest dose often 58.2 µM), for the others: top-dose activity change, negative = inhibition, actives largely listed as inhibitors; actives 0.2% (n = 360,000); AID 720542;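 note: 0% = vehicle wells and -100% = peptide control; nearly all actives have a fitted effect of over 45% in size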
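AMA1 (3D7) with his tag at 25 nM final met compounds first, then biotinylated RON2 peptide at 25 nM; detection used donor plus acceptor beads, 10 µg/mL apiece, read by AlphaScreen after 30 min at room temperature.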
AmpC inh no detg: inhibitors of E. coli AmpC beta-lactamase without detergent; P00811; AmpC nitrocefin hydrolysis, absorbance 480 nm, 0.0001% Triton; Potency, µM (titrated, usually from 57.1 µM), for inactives: at the top dose activity change, negative = inhibition, most hits filed as inhibitors; actives 0.52% (n = 330,000);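 note: plate controls were no compound for no effect and no enzyme for full effect; nearly all actives have a fitted effect of over 20% in size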
Target sequence (P00811 whole entry, looked up): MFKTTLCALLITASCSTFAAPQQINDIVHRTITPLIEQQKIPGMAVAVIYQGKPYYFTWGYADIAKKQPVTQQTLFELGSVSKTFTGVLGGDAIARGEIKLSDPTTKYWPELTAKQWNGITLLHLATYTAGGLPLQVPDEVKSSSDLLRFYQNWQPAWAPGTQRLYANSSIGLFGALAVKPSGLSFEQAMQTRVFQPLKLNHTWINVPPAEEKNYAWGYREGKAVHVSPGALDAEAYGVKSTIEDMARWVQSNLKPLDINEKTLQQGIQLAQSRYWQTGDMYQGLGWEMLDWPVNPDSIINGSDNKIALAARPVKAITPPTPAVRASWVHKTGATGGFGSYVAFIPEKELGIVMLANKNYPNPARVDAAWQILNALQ
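AmpC (5.3 nM in the dispensed reagent) in 20 mM phosphate pH 7.0 with 0.01% (detergent screen) or 0.0001% Triton X-100 was preincubated with compounds for 15 min at room temperature. Nitrocefin was then added from an 800 uM solution, and hydrolysis was followed at 480 nm.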
FMDV antiviral: blocks foot and mouth disease virus | Potency, µM (titrated, usually from 57.9 µM), without a hit: top-dose activity change, negative = inhibition, hits mostly inhibitors | FMDV antiviral cell-based qHTS | actives 1.2% (n = 410,000); calls by dose curve; tested in HEK293T cells; note: read-out not given here; nearly all actives have a fitted effect of over 45% in size
AmpC inh detg: inhibitors of E. coli AmpC beta-lactamase with detergent; P00811; actives 0.041% (n = 370,000); Potency, µM (highest dose often 114 µM), for the others: at the top dose activity change, negative = inhibition, actives largely listed as inhibitors; AmpC hydrolysis of nitrocefin, absorbance 480 nm, 0.01% Triton;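 note: 0% = no-compound wells and -100% = no-enzyme wells; nearly all actives have a fitted effect of over 25% in size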
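AmpC (5.3 nM in the dispensed reagent) in 20 mM phosphate pH 7.0 with 0.01% (detergent screen) or 0.0001% Triton X-100 was preincubated with compounds for 15 min at room temperature. Nitrocefin was then added from an 800 uM solution, and hydrolysis was followed at 480 nm.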
* = called active by the depositor; [ ] = another dose, or the depositor's remark. Unless noted, calls come from the whole dose curve; as a rule, active = well fitted curve in the direction sought with a large enough effect; inconclusive = small, poorly fitted or top-dose-only effect, or another doubt; inactive = no such curve, though single readings can be large; an effect the other way counts as inactive or inconclusive. Unless noted, % is set by controls: 0 for no effect and ±100 for the full control effect; potency is the fitted concentration of half-maximal effect.

What do the screens show for `COc1ccc(OC)c(NC(=O)N(C)CCc2c(C)nn(C)c2C)c1`?
Sm TGR block: -1%; FMDV antiviral: -10%; AmpC inh detg: 11%

Results for O=C(N/N=C/c1ccc(N2CCOCC2)o1)c1ccccc1[N+](=O)[O-] ?
Sm TGR block: 8.9µM*; AMA1 RON2 block: 38%; AmpC inh no detg: -20%; FMDV antiviral: -15%; AmpC inh detg: -13%

What do the screens show for `O=C(CCC1N=C2c3ccccc3N=C(SCc3cccc(Cl)c3)N2C1=O)NCc1cccs1` (stereo not drawn)?
Sm TGR block: 14%; FMDV antiviral: inconclusive; AmpC inh detg: 10%

Results for COc1ccc2[nH]c(=O)c(CN(CC3CCCO3)C(=O)Nc3ccc(F)cc3)cc2c1 (stereo not drawn) ?
Sm TGR block: 7%; AMA1 RON2 block: 19%; AmpC inh no detg: 68%; FMDV antiviral: 14µM*; AmpC inh detg: inconclusive

What do the screens show for `COC(=O)/C(=C/c1c[nH]c2ccccc12)[N+](=O)[O-]`?
Sm TGR block: 45µM*; AMA1 RON2 block: 9%; AmpC inh no detg: -10%; AmpC inh detg: -6%

Results for CCCCNc1c(-c2cccc(-c3ccc(OC)cc3)c2)nc2ccc(C)cn12 ?
Sm TGR block: 0%; AMA1 RON2 block: -8%; AmpC inh no detg: -2%; FMDV antiviral: 28µM*; AmpC inh detg: -5%

Results for COc1cccc(CN2CCN(Cc3cc4ccccc4o3)CC2CCO)c1 (stereo not drawn) ?
Sm TGR block: 2%; AMA1 RON2 block: 0%; AmpC inh no detg: 108%; FMDV antiviral: 0%; AmpC inh detg: -7%

How did C[n+]1cccc2c(Br)ccc([O-])c21 do in these assays?
Sm TGR block: 45µM*; AMA1 RON2 block: -22%; AmpC inh no detg: 3%; FMDV antiviral: -20%; AmpC inh detg: -5%

What do the screens show for `Cc1ccc(C2/C(=C(\O)c3ccc4c(c3)OCCO4)C(=O)C(=O)N2CCCN(C)C)o1` (stereo not drawn)?
Sm TGR block: -32%; AmpC inh no detg: -2%; AmpC inh detg: 0%

How did Cc1ccc2cc(CNCc3cccc4ccccc34)c(N3CCC(O)CC3)nc2c1 do in these assays?
FMDV antiviral: -4%

What do the screens show for `CCCCC(=O)NC(=S)NNC(=O)c1ccc(OC)cc1`?
Sm TGR block: 1%; AMA1 RON2 block: 109%; AmpC inh no detg: -51%; FMDV antiviral: -28%; AmpC inh detg: 35µM*

Results for COc1ccc(C(=O)C(CN2CCOCC2)c2ccccc2)cc1 (stereo not drawn) ?
Sm TGR block: -25%; AMA1 RON2 block: -4%; AmpC inh no detg: 2%; FMDV antiviral: 11µM*; AmpC inh detg: inconclusive

What do the screens show for `Cc1ccc(-n2c(C)cc(C3=NNC(=NC4CC4)SC3)c2C)cc1C`?
Sm TGR block: -15%; AMA1 RON2 block: 1%; AmpC inh no detg: -34%; FMDV antiviral: 18µM*; AmpC inh detg: -10%

What do the screens show for `Nc1nc(-c2ccccc2)c(N=Nc2cccc3ccccc23)s1`?
Sm TGR block: -3%; AMA1 RON2 block: 16µM*; AmpC inh no detg: -22%; FMDV antiviral: inconclusive; AmpC inh detg: -3%

What do the screens show for `COCCN(C(=O)CCc1nnc(CCc2c[nH]c3ccccc23)o1)C(C)C`?
Sm TGR block: -5%; AMA1 RON2 block: -9%; AmpC inh no detg: 32%; FMDV antiviral: -7%; AmpC inh detg: -1%

What do the screens show for `Cc1ccc(-n2c(C)cc(/C=c3/sc4nc5ccccc5n4c3=O)c2C)cc1`?
Sm TGR block: -30%; AMA1 RON2 block: 3%; AmpC inh no detg: -3%; FMDV antiviral: 1µM*; AmpC inh detg: -1%

What do the screens show for `COc1ccc(C(C)=O)cc1COC(=O)C(CO)NS(=O)(=O)c1ccc(Br)cc1` (stereo not drawn)?
Sm TGR block: 13µM*; AMA1 RON2 block: 9%; AmpC inh no detg: -10%; FMDV antiviral: 1%; AmpC inh detg: -1%

Results for Cc1ncsc1C(=O)N1CCCC(C(=O)c2ccc3ccccc3c2)C1 (stereo not drawn) ?
Sm TGR block: -24%; AMA1 RON2 block: -10%; AmpC inh no detg: 132%; FMDV antiviral: 28µM*; AmpC inh detg: -10%

Results for Cc1ccc(-c2noc(-c3ccc(N4CCCC4)c([N+](=O)[O-])c3)n2)cc1 ?
Sm TGR block: -14%; FMDV antiviral: 0%; AmpC inh detg: 13%

How did Cc1ccc(C)c(C(=O)CSc2nc3ccccc3c(=O)[nH]2)c1 do in these assays?
Sm TGR block: -2%[57.1 µM]; AMA1 RON2 block: -3%; AmpC inh no detg: -31%; FMDV antiviral: 2%; AmpC inh detg: 0%

Results for Cc1ccc(S(=O)(=O)Oc2ccccc2C=C2C(=O)NC(=O)NC2=O)cc1 ?
AMA1 RON2 block: 12%; FMDV antiviral: -7%

Results for CCOC(=O)C1CCN(C(=O)Nc2ccc3c(c2)nc(C)n3C)CC1 ?
Sm TGR block: 2%; AMA1 RON2 block: -1%; AmpC inh no detg: -24%; FMDV antiviral: 0%; AmpC inh detg: 1%

What do the screens show for `CCc1nc(NCc2ccccn2)c2oc3ccccc3c2n1`?
Sm TGR block: 7%; AMA1 RON2 block: 28%; AmpC inh no detg: -14%; FMDV antiviral: 16µM*; AmpC inh detg: -6%

Results for Cc1ccc(S(=O)(=O)c2cc(OC(=O)c3ccco3)ccc2OC(=O)c2ccco2)cc1 ?
Sm TGR block: -11%; AMA1 RON2 block: -12%; AmpC inh no detg: 13µM*; FMDV antiviral: 29%; AmpC inh detg: -21%

Results for CCCC(=O)NCc1ccc2c(c1)cc(C)n2C ?
Sm TGR block: 1%; AMA1 RON2 block: -3%; AmpC inh no detg: 34%; FMDV antiviral: 22%; AmpC inh detg: 1%

What do the screens show for `CC(=O)N1c2ccccc2CC1C(=O)N1CCN(c2cc(Cl)ccc2C)CC1` (stereo not drawn)?
Sm TGR block: inconclusive; FMDV antiviral: inconclusive; AmpC inh detg: 10%

What do the screens show for `N#Cc1nc(/C=C/c2ccc(F)cc2)oc1N1CCN(c2ccccc2)CC1`?
Sm TGR block: 1%; FMDV antiviral: -9%; AmpC inh detg: 5%

How did Cc1cccc(C)c1NC(=O)CCS(=O)(=O)c1ccc(Br)cc1 do in these assays?
Sm TGR block: 1%; AMA1 RON2 block: -2%; AmpC inh no detg: -3%; FMDV antiviral: -17%; AmpC inh detg: 2%

Results for N#Cc1ccc(C(=O)Nc2nc3ccccc3[nH]2)cc1 ?
Sm TGR block: 2%; AMA1 RON2 block: 41%; AmpC inh no detg: -10%; FMDV antiviral: -4%; AmpC inh detg: inconclusive

What do the screens show for `C(=Cc1cccnc1)c1ccncc1`?
AMA1 RON2 block: -19%; FMDV antiviral: 17%

What do the screens show for `CCOc1ccc(-c2nnc(SCC(=O)Nc3cccc(C#N)c3)o2)cc1`?
Sm TGR block: 10µM*; FMDV antiviral: -6%; AmpC inh detg: 5%

Screening results (PubChem)
